Rev-erbA mod = modulates human Rev-erb alpha binding to DNA; P20393; Rev-erbα–FITC-DNA binding, fluorescence polarization, 90 min; activity, % at 10 µM; 370,000 compounds, 0.79% hits; AID 1259318;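 active = activity above about 14%, limit read from the data; passing the limit was not always enough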;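 also: 0% = DMSO wells with 35 nM protein and 100% = DMSO wells with 750 nM protein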
PKA-R1A activ = PKA-R1A complex activation; P00514+P68181; 340,000 compounds, 0.083% hits; PKA-R1A dissociation, Cy5-IP20 fluorescence polarization; scaled: DMSO 0%, 113 µM cGMP 100%; activation, % at 11.4 µM;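 active = percent activation above the mean of all tested compounds plus 3 SD, cut at about 19% in these data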;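 also: higher means more PKAc released from R1A so a rise in polarization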
PKA-R2B act = activates the human PKA-R2B holoenzyme complex; PKA-R2B holoenzyme dissociation, Cy5-IP20 fluorescence polarization; R2B truncated from residue 108, S112A mutant; 0% DMSO only, 100% 113 µM cGMP; activation, % at 11.4 µM; 340,000 compounds, 0.079% hits; AID 504700;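 active = activation above a cutoff set at the mean over all compounds plus 3 SD, cut at about 18% in these data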;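 also: higher means more holoenzyme dissociation and a rise in polarization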
Target sequence (P31323 whole entry, looked up, other chains not shown, the tested form may be a part): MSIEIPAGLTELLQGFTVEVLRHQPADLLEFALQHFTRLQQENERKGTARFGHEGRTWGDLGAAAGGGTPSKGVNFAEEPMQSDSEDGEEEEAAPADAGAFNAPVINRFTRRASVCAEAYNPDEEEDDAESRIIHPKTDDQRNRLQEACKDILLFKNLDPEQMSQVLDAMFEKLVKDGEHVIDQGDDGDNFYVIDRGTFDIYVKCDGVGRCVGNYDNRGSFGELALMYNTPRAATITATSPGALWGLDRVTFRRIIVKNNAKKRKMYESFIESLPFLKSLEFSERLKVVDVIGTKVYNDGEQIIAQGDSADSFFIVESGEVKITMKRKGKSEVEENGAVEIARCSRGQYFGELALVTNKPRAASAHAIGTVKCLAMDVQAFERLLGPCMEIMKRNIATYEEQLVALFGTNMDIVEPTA
PG9 binder = binds the HIV-1 gp120 antibody PG9 | 360,000 compounds, 0.43% hits | TR-FRET gp120-PG9 antibody binding | inhibition, % at 6.7 µM; in the data active = inhibition above about 8.5%
NR1D1 mod conf = confirmation of modulators of human Rev-erb alpha DNA binding; shares compounds with Rev-erbA mod; Rev-erb alpha FITC-DNA binding, fluorescence polarization, 90 min; activation, % at 25 µM; 3,000 compounds, 61% hits; AID 1259319;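 active = activation at or above a set limit, or at least 3 SD above the negative control mean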;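 also: 0% = 35 nM protein with DMSO and 100% = 750 nM protein high control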
RORg counter = RORgamma DNA-binding activity, dose-response counter-screen | 910 compounds, 8% hits | IC50, µM | shares compounds with Rev-erbA mod | purified RORgamma protein-FITC-DNA binding, fluorescence polarization;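 active = Compounds whose fitted half-maximal concentration for disrupting protein-DNA binding is below 10 micromolar; the record names Rev-erb in its text, so the target is in doubt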
Active calls of the source: *; · = not tested or not shown. Shown are actives, neighbours in structure and some others; about 1.2% of the full set was active somewhere.

SMILES | Rev-erbA mod | PKA-R1A activ | PKA-R2B act | PG9 binder | NR1D1 mod conf | others
CSc1ncccc1C(=O)OCC(=O)NC1CCCC1 | -0.7 | 10.0 | -0.4 | -0.3 | ·
COc1ccc(-c2ccc(=O)n(CC(=O)Nc3ccc4c(c3)OCCO4)n2)cc1 | 17.8* | 1.7 | 5.9 | 1.3 | 10.9
CCc1nnc(NC(=O)CSc2nc3cc(OC)ccc3cc2C)s1 | 164.8* | -4.4 | -1.4 | -0.1 | 12.4
CN1C(=O)CSC1=NCC12CC3CC(CC(C3)C1)C2 | 23.9* | 1.5 | -6.9 | -0.6 | 32.0* | RORg counter=>40
CN1[C@H](Cc2ccccc2)COc2cc(N3CCCC3)ccc2S1(=O)=O | -0.2 | · | · | · | ·
CCCN1C(=O)S/C(=C/c2ccc(N3CCOCC3)o2)C1=O | 47.1* | -5.3 | 1.3 | -11.5 | 44.7* | RORg counter=>40
C/C(CC(=O)Nc1ccc2ccccc2c1)=N\NC(=O)c1cnccn1 | 0.4 | -0.5 | 2.6 | -1.9 | ·
CCOC(=O)c1sc(NC(=O)CSc2nc(C)cc(C)c2C#N)c(C#N)c1C | 23.6* | -0.9 | 1.4 | -0.3 | 14.4
CCc1cccc(NC(=O)C2CCN(c3ncnc4sc(C)c(C)c34)CC2)c1 | 3.9 | 14.1 | 6.5 | 1.4 | ·
Cc1cc(NC(=O)CSc2ncnc3c2cnn3-c2ccccc2)no1 | 3.1 | -7.2 | 0.9 | 0.6 | ·
C=CCN1[C@H](CC(C)C)COc2cccc(F)c2S1(=O)=O | 3.2 | · | · | · | ·
CC1=CC(=O)C(C(C)C)=C/C1=N/OC(=O)c1cccc([N+](=O)[O-])c1 | -2.2 | 0.6 | -5.1 | -3.3 | ·
CC(=O)Nc1ccc(Nc2c3c4c(cccc4n(C)c2=O)C(=O)c2ccccc2-3)cc1 | 33.4* | -5.9 | -13.3 | -6.8 | 31.3* | RORg counter=>40
Cc1oc2c(C)c3oc(=O)c4c(c3cc2c1C)CCC4 | 46.0* | -10.8 | -3.0 | 0.6 | 9.0
CCOC(=O)c1cc(-c2ccccc2)sc1NC(=O)C(C)OC(=O)c1cccnc1Cl (stereo not given) | 19.9* | 0.5 | -9.4 | -1.7 | 12.7
O=[N+]([O-])c1ccc(Oc2ccc(N=C=S)cc2)cc1 | 0.9 | · | · | · | ·
CCc1ccccc1NC(=O)c1cc(C)nn1-c1ccccc1 | -4.0 | · | · | · | ·
CCn1cc(C(=O)NCCc2ccc(Cl)cc2)c(=O)c2ccc(C)nc21 | 29.1* | 7.3 | 4.1 | -1.2 | 14.5
CN(CC(=O)Nc1ccc(Cl)c(C(F)(F)F)c1)C(=O)c1cn2ccccc2n1 | 20.5* | -4.3 | -1.9 | -1.6 | 1.8
COc1ccc(N=Cc2c(O)[nH]c3ccccc23)cc1 | -1.9 | 4.4 | -0.7 | -7.4 | ·
CC(=O)CC/C=C(\C)CC/C=C(\C)CC/C=C(\C)CCC=C(C)C | -3.5 | · | · | · | ·
C#C[C@]1(O)CCC2C3CCc4cc(OC)ccc4C3CC[C@@]21C (stereo not given in full) | -3.6 | · | · | · | ·
Cc1ccc(-c2nc3sc4c(c3c(=O)n2N)CC(C)(C)OC4)cc1 | 15.5 | 15.1 | 0.0 | 0.0 | ·
O=S(=O)(Cc1cc(NCc2ccccc2)nc(-c2ccncc2)n1)c1ccccc1 | 16.8* | 2.4 | -7.6 | -0.6 | 43.8* | RORg counter=>40
CCOC(OCC)P(=O)(CNC(c1ccccc1)(c1ccccc1)c1ccccc1)OCC (stereo not given) | 0.9 | · | · | · | ·
SMILES | Rev-erbA mod | PKA-R1A activ | PKA-R2B act | PG9 binder | NR1D1 mod conf | others
CCOCCCNC(=O)c1cc(-c2ccc(Br)s2)nc2ccccc12 | 21.5* | 1.8 | 1.1 | -28.8 | -15.4
Cc1cc(=O)oc2cc(OCC(=O)Nc3ccc(S(=O)(=O)N(C)C)cc3)ccc12 | 23.2* | -0.1 | -2.1 | -1.0 | 30.3* | RORg counter=>40
O=C(NC1CCCCCCC1)c1cc(-c2ccccn2)nc2ccccc12 | 40.6* | -4.0 | -4.5 | 0.3 | -0.4
CCCCN(C)c1nc(C)nc2c1nnn2Cc1ccccc1 | -4.2 | · | · | · | ·
Cc1cc2c(cc1CC(=O)c1sccc1S(=O)(=O)Nc1onc(C)c1Cl)OCO2 | -7.8 | · | · | · | ·
COC(=O)[C@]12C[C@H](CC(=O)N3CCN(C(=O)c4ccco4)CC3)C(=O)N(Cc3cccc4ccccc34)C1=C[C@H](C1CCCC1)O[C@@H]2C | 2.8 | · | · | · | ·
CCOC(=O)/C(=C/C=C1\Sc2cc(OCC)c(OCC)cc2N1CC)C(C)=O | 31.7* | -3.5 | -11.6 | -12.4 | -4.7
CCCC(=O)Nc1nnc(SCC(=O)N2C(C)CCCC2C)s1 (stereo not given) | 1.0 | 2.0 | 9.2 | 1.0 | ·
CSc1cc(CS(=O)(=O)c2ccccc2)nc(-c2ccccc2)n1 | 20.2* | -3.5 | -6.1 | -0.9 | 28.0*
O=C1c2cccc3cccc(c23)C(=O)N1OS(=O)(=O)c1ccc(Cl)cc1 | 21.7* | -6.4 | 2.2 | -1.3 | 12.8
Cn1c(=O)c2c(SCC(=O)Nc3ccccc3F)nc(-c3ccccc3F)nc2n(C)c1=O | 26.0* | -2.5 | -5.6 | -0.8 | 2.8
COc1cc2c(-c3ccc(O)cc3)nc3c(c(C)nn3-c3ccccc3)c2cc1OC | 13.0 | -6.5 | 3.3 | 0.1 | ·
Cc1cc(C(C)(C)C)ccc1OCCCCN1CCCC1 | 0.6 | -8.6 | -5.6 | 0.6 | ·
COc1cc(C(=O)Nc2cc(-c3nc4cc(C)ccc4o3)ccc2C)cc(OC)c1OC | 18.0 | -20.7 | -8.9 | 4.7 | ·
Cc1ccc(-c2nc(SCC(=O)Nc3cc(C)on3)c3c(=O)n(C)c(=O)n(C)c3n2)cc1 | 24.1* | -3.8 | 0.3 | 0.8 | 17.5*
Cc1c(C)c2ccc(OCC(=O)Nc3cccnc3)c(C)c2oc1=O | 1.9 | -6.3 | -5.6 | -0.8 | ·
COc1ccc(-c2cc(=O)oc3c(C)c(OCC(=O)Nc4cccnc4)ccc23)cc1 | 27.6* | 3.9 | 1.5 | -1.4 | 1.7
Cc1ccc(C(=O)CSc2ncnc3sc4c(c23)CCC(C)C4)cc1 (stereo not given) | 68.4* | -3.8 | 1.5 | -0.7 | 24.1*
CCc1cc2c(=O)c(-c3cnn(-c4ccccc4)c3)c(C)oc2cc1OCC(=O)Nc1cccc(C)c1 | 17.7 | -2.2 | -2.9 | -1.6 | ·
Cc1cc(C)c2nc(/N=C(\N)NC(=O)c3ccccc3)nc(C)c2c1 | 55.6* | 0.2 | -2.1 | -1.6 | 14.6
COC(=O)C1CN(Cc2cn(Cc3ccc(C)cc3)nn2)CCS(=O)(=O)N1Cc1ccccc1 (stereo not given) | 4.5 | · | · | · | ·
Cc1ccccc1-c1nnc(-c2ccc(Cl)cc2)o1 | · | -7.9 | -4.2 | -1.3 | ·
O=C(COc1ccc(Cl)cc1Cl)Nc1cccc(-c2ccc(N3CCOCC3)nn2)c1 | 22.1* | -1.4 | -7.4 | 1.8 | 14.3*
Cc1[nH]c(=S)c(C#N)c2c1CCCC2 | 4.8 | -2.3 | 0.7 | 3.9 | ·
CCc1ccc2nc(/N=C(\N)NC(=O)c3ccccc3)nc(C)c2c1 | 23.3* | -9.8 | 5.0 | -2.6 | 0.3
COC(=O)[C@]12C[C@H](CC(=O)NCCc3ccccc3OC)C(=O)N(Cc3cccc4ccccc34)C1=C[C@H](C(C)C)O[C@@H]2C1CC1 | 6.0 | · | · | · | ·
COc1ccc(C2NC(=O)NC(C)=C2C(=O)OC2CCCC(C)C2)cc1 (stereo not given) | 18.4* | -1.4 | -13.3 | 1.7 | 8.4
CCN(CC)C(=O)Cc1c(OC)ccc2cc(Br)ccc12 | 2.6 | -5.6 | -6.3 | 3.0 | ·
